Compounds with a hit are over-represented: about 1.6% of the library has one in this group of screens.
CCHFV vOTU inh = blocks the CCHF virus ovarian tumor domain protease; CCHFV vOTU protease, Pep-AMC fluorescence; inhibition, % at 11.5 µM; 370,000 tested, 0.55% active; in the data active = inhibition above about 30%; also: 0% = vehicle wells with enzyme and 100% = no enzyme wells
RN4220 kill = kills Staphylococcus aureus RN4220 | inhibition, % (test concentration not listed) | 330,000 tested, 0.33% active | S. aureus RN4220 growth, OD600, 16 h; in the data active = inhibition above about 85%;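 also: plate controls were untreated cells for no effect and reference antibiotic for full effect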
Sa ugtP lethal = growth inhibition of S. aureus ugtP deletion strain; S. aureus RN4220 ugtP deletion, OD600 growth, 16 h; growth inhibition, % (test concentration not listed); 330,000 tested, 0.54% active; in the data active = growth inhibition above about 68%;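 also: plate controls were untreated wells for no effect and antibiotic for full effect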
Mtb hypoxia rep = Mtb hypoxia fluorescent reporter inhibition; M. tuberculosis hypoxia-regulated fluorescent reporter, fluorescence; fluorescence inhibition, % (concentration not given with the values); 300,000 tested, 0.1% active; in the data active = fluorescence inhibition mostly above about 23%, no sharp cut-off; inactive = mostly below about 17%
BJeLR lethal = BJeLR cell viability loss | BJeLR (HRASV12) viability, CellTiter-Glo ATP luminescence, 48 h | inhibition, % (concentration not given with the values) | 300,000 tested, 0.17% active; in the data active = inhibition above about 50%
RecA splice inh = Mtb RecA intein splicing inhibition; inhibition, % (test concentration not listed); 290,000 tested, 0.75% active; cell-free RecA intein splicing, fluorescence; in the data active = inhibition above about 30%;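 also: 0% = vehicle wells and 100% = reference inhibitor control wells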
Target sequence (P9WHJ3 whole entry, looked up, canonical isoform): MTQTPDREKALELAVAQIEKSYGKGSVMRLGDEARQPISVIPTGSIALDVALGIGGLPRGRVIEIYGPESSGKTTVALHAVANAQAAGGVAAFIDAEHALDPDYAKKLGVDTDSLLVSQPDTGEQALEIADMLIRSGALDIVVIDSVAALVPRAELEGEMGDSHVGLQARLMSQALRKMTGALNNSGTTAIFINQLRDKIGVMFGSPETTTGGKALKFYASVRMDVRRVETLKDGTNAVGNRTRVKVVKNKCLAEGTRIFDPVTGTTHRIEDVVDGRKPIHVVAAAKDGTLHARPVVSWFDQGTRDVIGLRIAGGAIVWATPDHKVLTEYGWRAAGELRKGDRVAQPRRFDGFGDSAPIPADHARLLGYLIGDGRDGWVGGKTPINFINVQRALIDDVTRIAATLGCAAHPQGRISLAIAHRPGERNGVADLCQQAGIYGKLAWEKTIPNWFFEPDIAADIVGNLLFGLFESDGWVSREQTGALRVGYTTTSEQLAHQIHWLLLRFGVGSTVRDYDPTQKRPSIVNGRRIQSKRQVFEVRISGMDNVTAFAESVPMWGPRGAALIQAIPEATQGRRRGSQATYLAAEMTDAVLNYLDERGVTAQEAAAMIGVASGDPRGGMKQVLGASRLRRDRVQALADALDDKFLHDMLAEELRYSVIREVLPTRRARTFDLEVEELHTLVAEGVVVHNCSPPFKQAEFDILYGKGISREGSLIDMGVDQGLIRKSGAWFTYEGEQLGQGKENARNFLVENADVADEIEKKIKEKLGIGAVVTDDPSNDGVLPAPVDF
* = called active by the depositor; i = inactive; · = no result shown.

SMILES	CCHFV vOTU inh	RN4220 kill	Sa ugtP lethal	Mtb hypoxia rep	BJeLR lethal	RecA splice inh
CCc1nc(SCCO)c2oc3ccccc3c2n1	9	-1	-8	·	-8	2
Cc1ccc(COc2ccc(Br)cc2C=NO)cc1	·	-9	100*	·	·	·
O=C(CSc1ccccc1Cl)c1ccco1	7	15	87*	19	-1	-1
O=C(CSc1ncnc2c1nnn2Cc1ccccc1)NC1CCCC1	7	-10	-2	5	17	13
CC(=O)N(N=C1Sc2ccccc2C1=O)c1ccc(C)cc1C	·	-1	5	·	·	·
Cc1cc([N+](=O)[O-])ccc1NC(=O)C=Cc1cccs1	·	6	-3	4	·	·
CC(C)(C)c1nnc(N/N=C/c2cc(Br)ccc2O)n(N)c1=O	2	·	·	·	85*	12
Cc1ccc2c(c1)c(=O)c1c3n2CCN(CC#N)C3CC1 (configuration not stated)	-6	4	9	12	2	-2
O=C(CC(=O)c1ccccc1O)c1cccc(F)c1	·	79	96*	·	-2	4
Cc1ccc(C(=O)NC(=S)Nc2ccc(Oc3ccc(Cl)cc3)cc2)cc1	-14	4	66	9	-11	-2
Cn1c(SCc2ccccc2)nc(C(F)(F)F)cc1=O	6	11	-6	9	-2	0
CCC(C)C(=O)OCC1(c2ccc(C)cc2OC(=O)C(C)C)CO1 (configuration not stated)	2	·	·	·	53*	·
Nc1nc(Cl)cc(N2CCC(c3cc(-c4ccc(Cl)cc4)n[nH]3)CC2)n1	-2	28	94*	-8	7	6
Cc1ccc(NS(=O)(=O)c2ccc3[nH]c(=O)sc3c2)cc1	-2	-9	100*	3	8	-3
CCOc1cc(C=NNc2cc(C)nc(-n3nc(C)cc3C)n2)ccc1O	·	-14	9	39*	·	·
COc1ccc(C)c2sc(N(CCCN(C)C)C(=O)c3ccc(S(=O)(=O)N4CCc5ccccc5C4)cc3)nc12	3	-2	-9	13	81*	5
O=C(NNC1=C(C(=O)C(F)(F)F)CCC1)c1cccc(Cl)c1	-3	100*	99*	1	6	28
CC1CN(C(C)CO)C(=O)c2cc(NC(=O)C3CCCCC3)ccc2OC1CN(C)S(=O)(=O)c1ccccc1 (configuration not stated)	·	-1	-19	-2	·	·
Cc1[nH]nc2c1C(c1cc(Br)cs1)C(C#N)=C(N)O2 (configuration not stated)	12	12	5	11	21	53*
COc1cc(/C=C/C(=O)c2ccc([N+](=O)[O-])o2)ccc1O	5	·	·	·	92*	-18
Cc1ccsc1/C=C1/SC(N2CCOCC2)=NC1=O	·	-3	-16	48*	11	1
COCCCn1c(O)c(/C=C2/N=C(C#N)C(=Nc3ccc(C)cc3)O2)sc1=S	·	1	3	3	·	·
COc1ccc(NC(=O)N(C)CC2Oc3ccc(NC(=O)Cc4ccccc4)cc3C(=O)N(C(C)CO)CC2C)cc1 (configuration not stated)	·	-4	-1	-6	·	·
O=C(NC(=Cc1cccnc1)C(=O)N1CCOCC1)c1ccccc1	·	3	-2	7	·	·
NC(=O)CSc1nc2c(c(=O)n1-c1ccccc1)C1(CCCCC1)Cc1ccccc1-2	5	-7	90*	6	8	-6
SMILES	CCHFV vOTU inh	RN4220 kill	Sa ugtP lethal	Mtb hypoxia rep	BJeLR lethal	RecA splice inh
O=c1c2ccccc2nc(/C=C/c2ccc([N+](=O)[O-])o2)n1CCCO	11	114*	99*	·	52*	2
CCOC(=O)c1nnc(-c2ccccc2)nc1Oc1ccccc1Cl	8	1	0	·	3	45*
Cc1ccc(C(=O)CC(=O)c2ccc(C)cc2O)cc1	11	2	-6	9	15	1
O=C(NN=Cc1c[nH]c2ccccc12)c1ccc(O)cc1	·	-1	1	5	·	·
COc1ccc(C2C=CCN(S(=O)(=O)c3ccc(-c4ccccc4)cc3)CC(=O)N2Cc2ccc(F)cc2)cc1 (configuration not stated)	·	3	7	6	·	·
O=C(CC1CC=CCCC(=O)OC(c2ccccc2)CNC1=O)NCCO (configuration not stated)	·	3	6	10	·	·
O=C(Nc1nc(-c2ccc(Cl)s2)cs1)c1ccccc1	17	6	94*	·	4	13
COc1ccc(OC)c2sc(N(CCCN(C)C)C(=O)c3ccc(S(=O)(=O)N4CCc5ccccc5C4)cc3)nc12	·	·	·	·	89*	1
COc1ccc(Cl)cc1N(CC(=O)NN=Cc1ccc(OCC(N)=O)cc1)S(C)(=O)=O	·	0	4	4	·	·
CC(C)CC(NC(=O)OC(C)(C)C)C(=O)NC(CO)C(O)C1CC1C(=O)NC1CCCCC1 (configuration not stated)	·	6	-3	20	·	·
CNC(=S)N/N=C/c1ccc(-c2cccc(C(=O)O)c2)o1	10	·	·	·	28	-18
C=C1CCN(C(C(=O)OCc2ccc(C)cc2)C(C)C)S(=O)(=O)c2ccccc21 (configuration not stated)	·	7	2	12	·	·
CN(C)c1ccc(C=NN(CCC(=O)NC(C)(C)C)C2=NS(=O)(=O)c3ccccc32)cc1	·	3	5	-3	·	·
CCc1ccccc1OCC(O)CNC1CCCc2ccccc21 (configuration not stated)	·	7	43	8	·	·
Cc1cccc(C=NNC(=O)c2ccc(Cl)cc2)c1O	·	93*	73	17	·	·
CCN(c1ccc(OC)cc1)S(=O)(=O)c1cc(-c2cc(C)no2)ccc1C(C)C	16	9	5	-6	1	9
COC(=O)C1=C(c2ccc(F)cc2OCc2ccccc2)CC2CCC1N2C(=O)NC(C)C (configuration not stated)	·	-1	-10	3	·	·
CCCCCOc1ccc(Br)cc1/C(C)=N/NC1=NCCN1	10	·	·	·	81*	20
CCCc1c(-c2ccc(O)cc2)nn(-c2ccc(O)cc2)c1-c1ccc(O)cc1	·	·	·	·	5	51*
COC(=O)[C@]12C[C@H](CC(=O)NCc3ccccc3)C(=O)N(Cc3ccco3)C1=C[C@H](C(C)(C)C)O[C@@H]2C	16	·	·	·	·	·
O=c1cc(-c2ccccc2Cl)oc2c([N+](=O)[O-])c(O)cc(O)c12	16	87*	91*	3	6	-2
Cc1cccc(NS(=O)(=O)c2ccc(-c3cnc(C4CC4)o3)cc2)c1C	14	6	-13	-16	53*	10
CC(C)C[C@H](NC(=O)c1[nH]cnc1C(=O)N[C@@H](Cc1ccccc1)C(=O)OC(C)(C)C)C(=O)OCc1ccccc1	29	·	·	·	9	1

Screening data as filed in PubChem.
